This is part of a sample that, as a whole, favours compounds with a hit. Of some 83,000 tested, about 20% had one in any assay.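 Plates (96-well) were seeded with cells, treated with compound at one concentration, and incubated for 48 hours before percent growth was determined.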 A number with no mark means an inactive call. The source made the active and inactive calls. Rule for the calls: active = growth percent below 10; inactive = the rest.
Tests used:
Assay in all cases: NCI-60 one-dose screen, 48 h (100 = growth as untreated, 0 = no growth, -100 = all killed)
[1] = test system: HT29 colon; details: 10 µM
[2] = test system: SNB-19 CNS; details: 10 µM
[3] = test system: U251 CNS; details: 10 µM
[4] = test system: PC-3 prostate; details: 10 µM
[5] = test system: UACC-62 melanoma; details: 10 µM unless noted
[6] = test system: LOX IMVI melanoma; details: 10 µM
[7] = test system: SK-MEL-28 melanoma; details: 10 µM
[8] = test system: SNB-75 CNS; details: 10 µM
[9] = test system: SK-MEL-5 melanoma; details: 10 µM

CCOC(=O)CCCS(C)(=O)=O
growth [1]: 105%
growth [2]: 100%
growth [3]: 105%
growth [4]: 87.9%
growth [5]: 93.7%
growth [6]: 98.8%
growth [7]: 104%

CCCNC(=O)c1ccc(S(N)(=O)=O)cc1
growth [1]: 93.1%
growth [8]: 72.6%
growth [2]: 107%
growth [3]: 103%
growth [9]: 101%
growth [5]: 109%
growth [6]: 98.9%
growth [7]: 97.8%

Cc1cccc([N+](=O)[O-])c1Cl
growth [1]: 112%
growth [8]: 95.2%
growth [2]: 106%
growth [3]: 102%
growth [4]: 102%
growth [5]: 105%
growth [6]: 101%
growth [7]: 107%

CC[N+](C)(CC)CCO
growth [1]: 103%
growth [8]: 108%
growth [2]: 97.7%
growth [4]: 102%
growth [9]: 101%
growth [5]: 102%
growth [6]: 101%
growth [7]: 110%

CCCCCC(C)(CC(=O)O)CC(=O)O
growth [1]: 105%
growth [8]: 97.4%
growth [2]: 116%
growth [3]: 102%
growth [4]: 99.6%
growth [9]: 101%
growth [5]: 119%
growth [6]: 112%
growth [7]: 108%

CCc1nn(Cc2ccccc2)c2nc(C)c(CCc3ccccc3)c(Cl)c12
growth [1]: 88.6%
growth [8]: 93.2%
growth [2]: 80.2%
growth [3]: 96.9%
growth [4]: 76%
growth [9]: 82.7%
growth [5]: 84.5%
growth [6]: 92.6%
growth [7]: 107%

c1ncc2[nH]cnc2n1
growth [1]: 92.3%
growth [2]: 102%
growth [3]: 103%
growth [4]: 86.3%
growth [5]: 91.9%
growth [6]: 103%
growth [7]: 100%

COc1ccc2c(NCCCCCCCCNc3c4ccccc4nc4cc(OC)ccc34)c3ccccc3nc2c1
growth [1]: -100% (active)
growth [8]: -100% (active)
growth [2]: -86.7% (active)
growth [3]: -100% (active)
growth [4]: -100% (active)
growth [9]: -100% (active)
growth [5]: -100% (active)
growth [6]: -98.6% (active)
growth [7]: -100% (active)

Cc1c(C(=O)O)c(=O)n(-c2ccccc2)n1C
growth [1]: 112%
growth [8]: 109%
growth [2]: 111%
growth [3]: 115%
growth [4]: 101%
growth [9]: 113%
growth [5]: 108%
growth [6]: 99.5%
growth [7]: 122%

CCOC(=O)c1[nH]c(C)c(C(C)=O)c1C
growth [1]: 93%
growth [8]: 78.2%
growth [2]: 94.4%
growth [3]: 91.2%
growth [9]: 93.4%
growth [5]: 100%
growth [6]: 82.2%
growth [7]: 97.4%

C=CCNc1ccccc1
growth [1]: 98.4%
growth [2]: 91.5%
growth [3]: 106%
growth [4]: 85.2%
growth [5]: 89.9%
growth [6]: 93.7%
growth [7]: 99.9%

CCCCNC1(C#N)CCN(Cc2ccccc2)CC1
growth [1]: 106%
growth [8]: 84.2%
growth [2]: 91.1%
growth [3]: 101%
growth [4]: 96.1%
growth [9]: 107%
growth [5]: 95%
growth [6]: 99.7%
growth [7]: 102%

Cc1nc2ccccc2c2nnc(SCC(=O)N(Cc3ccccc3)c3ccccc3)n12
growth [1]: 96.1%
growth [8]: 90.4%
growth [2]: 102%
growth [3]: 98%
growth [4]: 84.1%
growth [9]: 45.1%
growth [5]: 84.7%
growth [6]: 91.6%
growth [7]: 109%

CCCCOC(OCCCC)c1ccccc1
growth [1]: 102%
growth [8]: 88.9%
growth [2]: 95.4%
growth [3]: 109%
growth [4]: 98.7%
growth [9]: 103%
growth [5]: 97.2%
growth [6]: 92.7%
growth [7]: 107%

S=C1CCCCCN1
growth [1]: 108%
growth [8]: 89.1%
growth [2]: 99.1%
growth [3]: 111%
growth [4]: 105%
growth [9]: 107%
growth [5]: 100%
growth [6]: 101%
growth [7]: 105%

NC(=O)N/N=C\c1ccco1
growth [1]: 103%
growth [2]: 102%
growth [3]: 101%
growth [4]: 104%
growth [9]: 107%
growth [5]: 103%
growth [6]: 102%
growth [7]: 116%

Cc1cc(/C=C/c2ccc3cc(N(C)C)ccc3[n+]2C)c(C)n1-c1ccccc1
growth [1]: 4.1% (active)
growth [2]: 9.5% (active)
growth [3]: -11.9% (active)
growth [4]: -7.89% (active)
growth [9]: -96.8% (active)
growth [6]: -38% (active)
growth [7]: -63.9% (active)

O=C(O)[C@@H]1[C@H]2C[C@H]3c4[nH]c5ccccc5c4CCN3C[C@@H]2CC[C@@H]1O
growth [1]: 103%
growth [8]: 88.4%
growth [2]: 111%
growth [3]: 114%
growth [9]: 111%
growth [5]: 99.4%
growth [6]: 103%
growth [7]: 120%

COc1cc(CCN=Cc2ccccc2O)c([N+](=O)[O-])cc1OC
growth [1]: 101%
growth [8]: 96.6%
growth [2]: 99.3%
growth [4]: 98.9%
growth [9]: 101%
growth [5]: 109%
growth [6]: 99.4%
growth [7]: 113%

CCCNc1ccc(C2=NCCCN2)cc1
growth [1]: 96%
growth [8]: 84.2%
growth [2]: 102%
growth [3]: 87.4%
growth [4]: 94.6%
growth [9]: 97.5%
growth [6]: 95.1%
growth [7]: 114%

CC(=O)OC1CC2C(C)(C)OC3CC(=O)OCC32C2CCC3(C)C(=CCC3c3ccoc3)C12C (stereo unspecified)
growth [1]: 102%
growth [8]: 97%
growth [2]: 101%
growth [3]: 107%
growth [4]: 105%
growth [9]: 92.5%
growth [5]: 72.1%
growth [6]: 98.4%
growth [7]: 86.9%

CCOC(=O)C(C#N)Cc1ccccc1 (stereo unspecified)
growth [1]: 104%
growth [8]: 99.1%
growth [2]: 100%
growth [3]: 112%
growth [4]: 90.2%
growth [9]: 117%
growth [5]: 111%
growth [6]: 107%
growth [7]: 120%

O=c1cc(-c2ccccc2)[nH]c2c1CCCC2
growth [8]: -7.33% (active)
growth [2]: 39.4%
growth [3]: 27.9%
growth [4]: 28.5%
growth [9]: 7.3% (active)
growth [5]: 35.2%
growth [6]: 37.4%
growth [7]: 52.1%

COc1cccc(Sc2ccc([N+](=O)[O-])c3no[n+]([O-])c23)c1
growth [1]: 30.2%
growth [8]: 31.8%
growth [2]: 83.3%
growth [4]: 59.4%
growth [5]: 53.2%
growth [6]: 28.9%
growth [7]: 55%

CCOC(=O)C/C(C)=N\O
growth [1]: 98.9%
growth [8]: 118%
growth [2]: 99.2%
growth [4]: 96.8%
growth [9]: 100%
growth [5]: 107%
growth [6]: 100%
growth [7]: 121%

COc1ccc(C(C)C=O)cc1 (stereo unspecified)
growth [1]: 112%
growth [8]: 88.4%
growth [2]: 107%
growth [3]: 107%
growth [9]: 123%
growth [5]: 106%
growth [6]: 105%
growth [7]: 116%

O=C(O)CNC(=O)c1ccccc1
growth [3]: 96.6%

CN(C)/N=C/c1ccccc1O
growth [1]: 111%
growth [8]: 87.8%
growth [2]: 97.8%
growth [3]: 95.4%
growth [4]: 121%
growth [9]: 103%
growth [5]: 98.4%
growth [6]: 98.7%
growth [7]: 111%

CC1(c2ccccc2)NC(=O)NC1=O (stereo unspecified)
growth [1]: 110%
growth [2]: 103%
growth [3]: 113%
growth [4]: 98.6%
growth [9]: 108%
growth [5]: 100%
growth [6]: 109%
growth [7]: 113%

COc1cc(C2c3cc4c(cc3C3OC(=O)C2C3CO)OCO4)cc(OC)c1OC (stereo unspecified)
growth [1]: -9.63% (active)
growth [8]: 53.4%
growth [2]: 46.6%
growth [3]: 19.7%
growth [4]: 19.2%
growth [5]: 29.7%
growth [6]: 7.4% (active)
growth [7]: 49.4%

C/C=C/CC(C)C(O)C1C(=O)NC(CC)C(=O)N(C)CC(=O)N(C)C(CC(C)C)C(=O)NC(C(C)C)C(=O)N(C)C(CC(C)C)C(=O)NC(C)C(=O)NC(C)C(=O)N(C)C(CC(C)C)C(=O)N(C)C(CC(C)C)C(=O)N(C)C(C(C)C)C(=O)N1C (stereo unspecified)
growth [1]: -37.2% (active)
growth [2]: 41.7%
growth [3]: 29.7%
growth [4]: 11.7%
growth [9]: 2.67% (active)
growth [5]: 2.53% (active)
growth [6]: 0.362% (active)
growth [7]: -36.4% (active)

O=C1c2ccccc2C(=O)N1OCc1ccccc1
growth [1]: 103%
growth [8]: 83.6%
growth [2]: 112%
growth [3]: 113%
growth [4]: 77.7%
growth [9]: 110%
growth [5]: 108%
growth [6]: 109%
growth [7]: 113%

NC(=S)N/N=C/c1ccc(N)cc1
growth [1]: 107%
growth [8]: 96.1%
growth [2]: 104%
growth [3]: 96.6%
growth [4]: 82.2%
growth [9]: 99.8%
growth [5]: 95.8%
growth [6]: 91.5%
growth [7]: 112%

N#CCCN(CCCN1CCOCC1)CN1C(=O)c2ccccc2C1=O
growth [1]: 107%
growth [8]: 87.7%
growth [2]: 110%
growth [3]: 100%
growth [4]: 105%
growth [9]: 96.8%
growth [5]: 107%
growth [6]: 101%
growth [7]: 101%

O=C(CS)Nc1ccc2ccccc2c1
growth [2]: 101%
growth [3]: 98%
growth [4]: 70%
growth [9]: 91.9%
growth [5]: 94.1%
growth [6]: 86.7%
growth [7]: 102%
